# Assay results published in PubChem BioAssay (Tox21).
# Inconclusive results are not listed. The source made the active and inactive calls. Calls follow the shape of the dose curve; as a rule, active = well fitted activation curve with a large enough effect in the repeat runs; inconclusive = weak or mixed curves; inactive = no such curve, though single readings can be large or run the other way.
# Molecular target: Nuclear receptor subfamily 1 group I member 3 (Homo sapiens) (UniProt Q14994)
# Assay: qHTS assay to identify small molecule agonists of the constitutive androstane receptor (CAR) signaling pathway (AID 1224839); also: nearly all actives have a fitted effect of over 15% in size;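 as to activation: HepG2 cells stably carrying human CAR and a CYP2B6 luciferase reporter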
# Details: HepG2 hCAR CYP2B6-luciferase, agonist mode, 24 h; series mostly up to 92.4 µM; activation: at the top concentration
# From the text: National Center for Advancing Translational Sciences [NCATS] NIH Chemical Genomics Center [NCGC] U.S. Environmental Protection Agency [EPA] National Institutes of Environmental Health Sciences [NIEHS] National Toxicology Program [NTP] Assay overview: The constitutive androstane receptor (CAR) is a nuclear receptor which regulates multiple drug metabolizing enzymes (DMEs) and transporters. Activating CAR will generally increase the transcription and subsequent translation of CYP2B6 and CYP3A4. These two DMEs represent about 50% of the drug metabolizing potential in the body. […] Recently, there have also been studies performed indicating CARs role in energy metabolism and cancer therapy. Therefore, inducing CARs activity could have a potential effect on diabetes and cancer. Identifying environmental toxins and compounds which modulate CAR, through the use of the Tox21 10K compound collection, will be an important step in determining the toxicity and potential therapeutic effects these factors will have on the human body.
# Assay Protocol Summary: A double-stable (hCAR and CYP2B6-2.2kb) transfected cell line, derived from human hepatoma (HepG2) cells, was utilized for the duration of the quantitative high-throughput screens. The HepG2-CYP2B6-hCAR cells suspended in DMEM culture medium supplemented with 10% FBS, 5 ug/mL blasticidin, 0.5 mg/mL geneticin, 100 U/mL penicillin and 100 ug/mL streptomycin were dispensed at 2500 cells/4 uL/well in 1536-well white solid bottom plates using a Multidrop Combi. After the assay plates were incubated at 37 C/5% CO2 for 4 hrs, 23 nL of compounds at 15 concentrations (from 5-48 columns) or positive control (from 1 to 4 columns) were transferred to the assay plates using a Pintool station. One uL of PK11195, was added using a Flying Reagent Dispenser to generate a final concentration of 0.75 uM PK11195 inside each well. After a 24 hr incubation period at 37 C/5% CO2, four uL of ONE-Glo reagent was added into the assay plates using a Flying Reagent Dispenser. After a 30 min incubation period at room temperature, the luminescence intensity in the assay plates was measured using a ViewLux plate reader.
# % is scaled to controls: 0 for no effect and ±100 for the full control effect; potency is read from the fitted curve at half-maximal effect.
# Sequence of Nuclear receptor subfamily 1 group I member 3 (Homo sapiens) (Q14994 whole entry, looked up): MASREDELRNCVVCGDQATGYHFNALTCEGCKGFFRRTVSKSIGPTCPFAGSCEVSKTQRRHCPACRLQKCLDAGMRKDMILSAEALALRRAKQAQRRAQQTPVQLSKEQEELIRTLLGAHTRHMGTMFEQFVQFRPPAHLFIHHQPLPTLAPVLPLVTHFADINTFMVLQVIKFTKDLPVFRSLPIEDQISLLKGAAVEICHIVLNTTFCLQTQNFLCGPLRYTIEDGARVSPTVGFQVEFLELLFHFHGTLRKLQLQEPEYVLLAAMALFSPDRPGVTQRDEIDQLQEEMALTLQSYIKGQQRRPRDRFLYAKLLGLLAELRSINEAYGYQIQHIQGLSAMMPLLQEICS
Compound,activation,Potency
N[C@@H](CSSC[C@H](N)C(=O)O)C(=O)O,-0.0368% [at 0.349 µM] (inactive),–
CC(C)=CCCC(C)CCOC(=O)C(C)C (stereo not given),-1.5% (inactive),–
COc1cccc(O)c1,9.3% (inactive),–
O=C1c2c(O)ccc([N+](=O)[O-])c2C(=O)c2c([N+](=O)[O-])ccc(O)c21,-24.5% (inactive),–
OCCCCl,-4.98% (inactive),–
CCO[Si](CCCSSSSCCC[Si](OCC)(OCC)OCC)(OCC)OCC,3.25% (inactive),–
NC(=O)C(=O)N/N=C/c1ccc([N+](=O)[O-])o1,-1.16% [at 42.5 µM] (inactive),–
CC(C)c1ccccc1N,6.67% (inactive),–
c1ccc2c(c1)CCC2,-0.154% (inactive),–
OCCN1CN(CCO)CN(CCO)C1,-1.33% (inactive),–
CC[N+](CC)(CC)Cc1ccccc1,-0.885% (inactive),–
Cc1occc1SSc1ccoc1C,-4.83% (inactive),–
COC(=O)CC#N,-0.982% (inactive),–
OCCCS,4.6% (inactive),–
CCN(CC)CCNc1ccc(CO)c2sc3ccccc3c(=O)c12,-17.7% [at 42.5 µM] (inactive),–
CCOCN(C(=O)CS(=O)(=O)O)c1c(C)cccc1CC,0.388% (inactive),–
Nc1ncnc2c1ncn2[C@@H]1O[C@H](COP(=O)(O)O)[C@@H](O)[C@H]1O,1.01% [at 42.5 µM] (inactive),–
CCN(CC)CCSC(=O)C(c1ccccc1)c1ccccc1,-0.722% [at 42.5 µM] (inactive),–
CCCCCCCC(OC)OC,1.36% [at 42.5 µM] (inactive),–
O=C[C@H](O)[C@H](O)[C@H](O)CO,-1.54% (inactive),–

Compound,activation,Potency
CN(C)CCCN1c2ccccc2Sc2ccc(C(F)(F)F)cc21,-3.33% [at 42.5 µM] (inactive),–
C=CC(=O)OCCOCC(CC)(COCCOC(=O)C=C)COCCOC(=O)C=C,-21.7% (inactive),–
CCCCCCCC/C=C\CCCCCCCC(=O)NCc1ccc(O)c(OC)c1,0.545% [at 42.5 µM] (inactive),–
CCOC(=O)CC(C)O (stereo not given),1.66% (inactive),–
CCCCCCCOC(=O)c1ccc(O)cc1,7.99% (inactive),–
Cc1cccc(C)n1,-0.31% (inactive),–
CC1CCCCC1,-0.445% (inactive),–
CCC1(c2cnc[nH]2)Cc2ccccc2C1,3.32% [at 42.5 µM] (inactive),–
NC(=O)c1ccccc1N,2.38% (inactive),–
CCCCCCCCC(C)=O,0.924% (inactive),–
CCNc1nc(NC(C)CC)nc(OC)n1 (stereo not given),3.54% (inactive),–
CCCCCCCCCCCCCCNCCO,–,8.41 µM (active)
O=S(O)O,-1.32% [at 19 µM] (inactive),–
CC(=O)OC(OC(C)=O)c1ccc([N+](=O)[O-])o1,-24% (inactive),–
C=CC(=O)OCCC#N,2.05% (inactive),–
CC(C)c1ccc(O)c(C(C)C)c1,3.67% (inactive),–
O=Nc1ccc(NO)cc1,5.07% (inactive),–
CCC1CCCCC1,-1.13% (inactive),–
ClC/C=C\CCl,-1.41% (inactive),–
CCN(CC)c1ccc(N)cc1,–,7.05 µM (active)
